This is part of a sample that, as a whole, favours compounds with a hit. Of some 83,000 tested, about 20% had one in any assay.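 Treatment: one concentration, 48 hours, 96-well format. Scoring: percent growth, with anything below 10 considered active.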 A number with no mark means an inactive call. Active and inactive are the calls of the source.

The values that follow come from PubChem BioAssay (NCI).

Common to all, as to experiment: NCI-60 one-dose screen, 48 h (100 = growth as untreated, 0 = no growth, -100 = all killed)
Assay [1] deals with K-562 leukemia. The settings on record: 10 µM unless noted.
The test system of assay [2] is MALME-3M melanoma. Particulars: 10 µM unless noted.
The test system of assay [3] is MDA-MB-231 breast. The settings on record: 10 µM unless noted.
In assay [4] the test system is RXF 393 renal. Particulars: 10 µM unless noted.
For assay [5], the system named is SF-268 CNS. The settings on record: 10 µM unless noted.
Assay [6] has as its system SF-295 CNS. Particulars: 10 µM unless noted.
The test system of assay [7] is SF-539 CNS. Particulars: 10 µM unless noted.
In assay [8] the test system is UACC-257 melanoma. The settings on record: 10 µM unless noted.
Assay [9] has as its system M14 melanoma. The settings on record: 10 µM unless noted.
The test system of assay [10] is HCT-15 colon. Particulars: 10 µM unless noted.
For assay [11], the system named is HT29 colon. The settings on record: 10 µM unless noted.
Assay [12] deals with SNB-19 CNS. The settings on record: 10 µM unless noted.
The subject of assay [13] is U251 CNS. The settings on record: 10 µM unless noted.
Assay [14] deals with PC-3 prostate. Particulars: 10 µM unless noted.
In assay [15] the test system is UACC-62 melanoma. Particulars: 10 µM unless noted.
Assay [16] has as its system LOX IMVI melanoma. Particulars: 10 µM unless noted.
The test system of assay [17] is SK-MEL-28 melanoma. The settings on record: 10 µM.
The subject of assay [18] is SK-MEL-2 melanoma. Particulars: 10 µM unless noted.
The subject of assay [19] is SNB-75 CNS. Particulars: 10 µM unless noted.
Assay [20] has as its system SK-MEL-5 melanoma. The settings on record: 10 µM unless noted.

Consider `CCCN1C(=O)N(CCC)C2C1NN=c1s/c(=C3\C(=O)N(C(C)C)c4ccccc43)c(=O)n12` (stereo not drawn), for which the growth in assay [1] was 11.3%; in [2], 36.5%; in assay [3] it was 41.8%; in assay [4], 12.2%; in [5], 46.8%; in assay [6], 22.2%. The growth in [7] is 23.1%; in [8] it was 53.8%; in assay [9], 37.8%; in assay [10] it was 24.4%; in assay [11] it was 18.8%; in assay [12], 47.9%. Besides, the growth in [13] was 48.4%; in [14], 35.8%; in assay [15], 31.5%; in [16] it was 41.1%; in [17] it was 60.7%; in assay [18] it was 49.4%.
As for `COC(=O)c1c2c(c(C)[n+]([O-])c1C)C(=O)C=C(NCc1ccccc1)C2=O`, the growth in assay [1] is 1.96% (active); in [2] it was -96.9% (active); in [3], -26% (active); in [4], -25.3% (active); in assay [5] it was -4.22% (active); in assay [6] it was -84% (active). Besides, the growth was -90.2% (active) in assay [7]; -89.6% (active) in assay [8]; -68.5% (active) in [10]; 5.35% (active) in assay [11]; -71.5% (active) in assay [19]; -11.4% (active) in assay [12]. The growth is -9.66% (active) in [13]; 4.06% (active) in assay [14]; -98.5% (active) in assay [20]; -72.3% (active) in assay [15]; -28.2% (active) in assay [16]; 14.1% in assay [17]. In addition, in assay [18], the growth is -29.6% (active).
For the compound `NC(CCc1nc2ccccc2c(=O)[nH]1)C(=O)O` (stereo not drawn), the growth in assay [1] was 96.7%; in assay [2] it was 104%; in [3], 103%; in assay [4], 115%; in [5], 106%; in assay [6], 104%. Besides, the growth in assay [7] was 105%; in assay [8], 105%; in [9], 105%; in assay [10] it was 101%; in assay [11] it was 104%; in [12] it was 98.3%. In addition, the growth is 96.6% in assay [13]; 102% in [14]; 100% in assay [15]; 102% in assay [16]; 110% in assay [17]; 102% in assay [18].
Regarding `CCN1C(=O)N(CC)C2C1NN=c1s/c(=C3\C(=O)N(CC(C)(C)C)c4ccccc43)c(=O)n12` (stereo not drawn), the growth in assay [1] is 4.89% (active); in [2], 71.3%; in assay [3], 26%; in assay [4] it was 12.3%; in [5], 40%; in assay [6] it was 15.9%. For the same compound, the growth in assay [7] is -17.9% (active); in [8], 71.4%; in assay [9], 18.3%; in assay [10], 14.2%; in [11], 6.57% (active); in assay [12] it was 33.1%. For the same compound, the growth is 21% in assay [13]; 20.8% in assay [14]; 36.1% in assay [15]; 38.7% in assay [16]; 64% in assay [17]; 53.6% in assay [18].
Turning to `O=C(NC1C(O)OC(CO)C(O)C1O)NS(=O)(=O)c1ccc(Cl)cc1` (stereo not drawn), the growth in [1] was 108%; in assay [2], 104%; in assay [3], 103%; in [4] it was 115%; in [5], 98.7%; in [6], 103%. The growth in assay [7] is 101%; in assay [8], 104%; in assay [10], 102%; in [11], 93.2%; in [19] it was 94%; in [12], 101%. In addition, the growth is 103% in assay [13]; 94.5% in assay [14]; 104% in [20]; 94.8% in assay [15]; 101% in [16]; 105% in [17]. In addition, the growth in [18] is 101%.
For the compound `c1ccc2c(c1)oc1cc3sccc3nc12`, the growth in assay [1] is 98.1%; in assay [2], 102%; in assay [3] it was 101%; in assay [4], 109%; in assay [5], 97.5%; in assay [6] it was 108%. Besides, the growth in [7] was 98.8%; in [8] it was 104%; in assay [10], 99.5%; in assay [11], 106%; in assay [12], 98.3%; in assay [13] it was 92%. For the same compound, the growth in assay [14] is 93.4%; in assay [15], 94.2%; in [16], 96.8%; in assay [17], 109%; in assay [18], 95.3%.
As to `COC(=O)[C@H]1CCCN1C(=O)[C@H]1CCCN1C(=O)[C@H](Cc1c[nH]c2ccccc12)NC(=S)Nc1cc(C(F)(F)F)cc(C(F)(F)F)c1`, the growth is 34.7% in assay [1]; 70.5% in [2]; -38.5% (active) in assay [3]; 64.8% in assay [4]; 47.8% in assay [5]; 74.3% in assay [7]. Besides, the growth in [8] was 67.9%; in assay [9] it was 56%; in [10], 70.4%; in assay [11], 7.55% (active); in assay [19], 52.8%; in [12] it was 51.3%. Besides, the growth in assay [14] was 39.9%; in assay [16], 34.5%; in [17], 54.8%; in assay [18], 94.9%.
For the compound `COc1cc(-c2c3c(c(Br)n2Cc2ccccc2)-c2nc(N)sc2CC3)cc(OC)c1OC`, the growth is 47.7% in assay [1]; 81% in assay [2]; 68.6% in assay [3]; 90.5% in [4]; 88.2% in assay [5]; 98.1% in [7]. The growth in [8] is 93.6%; in assay [9], 90.3%; in assay [10], 85%; in [11] it was 105%; in [19], 73.7%; in assay [12] it was 88.2%. In addition, the growth in assay [13] was 85.3%; in [14], 78.6%; in assay [20], 87.1%; in assay [15], 68.3%; in assay [16] it was 87.5%; in assay [17], 87.3%. Besides, the growth in assay [18] was 101%.
On to `Cc1ccc(OCCCCCCNCCO)c(C)c1`, for which the growth was 6.98% (active) in assay [1]; -0.226% (active) in assay [2]; 18% in [3]; -2.46% (active) in [4]; 4.83% (active) in [5]; -14.7% (active) in assay [7]. Also, the growth in [8] was -8.91% (active); in assay [9], -0.43% (active); in [10], 22.8%; in assay [11], 22.4%; in [19], 31.1%; in assay [12], 14.5%. Also, the growth is 3.86% (active) in assay [13]; 16% in [14]; -58.3% (active) in [20]; -42% (active) in assay [15]; -1.77% (active) in assay [16]; 15.5% in assay [17]. For the same compound, the growth in assay [18] is 2.48% (active).
